Source: PubChem BioAssay (National Center for Advancing Translational Sciences (NCATS))
The list is not random: actives were taken first. Their share in the collection is about 21%.
Pf growth 96h: P. falciparum growth inhibition at 96 hours. P. falciparum luciferase reporter growth, 96 h. Potency, µM (top dose mostly 28.7 µM), inactives show top-dose activity change, negative = inhibition, most hits filed as inhibitors. 6.9% of 320,000 active. AID 504834; active = well fitted inhibition curve with a large enough effect; inconclusive = small, poorly fitted or top-dose-only effect, or another doubt; inactive = no such curve, though single readings can be large or run the other way; also: potency is read from the fitted curve at half-maximal effect; % is scaled to controls: 0 for no effect and ±100 for the full control effect
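Readout is luminescence from an integrated firefly luciferase in P. falciparum. Red cells, 2% hematocrit and 0.05% parasitemia final, were cultured with compound through two parasite generations (96 hours) at 37 C, 5% CO2.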
SARS PLP yeast: blocks SARS-CoV papain-like protease in a yeast assay; S. cerevisiae expressing SARS-CoV PLpro, growth rescue; Potency, µM (top dose mostly 32.9 µM), for inactives: top-dose activity, positive = growth rescue, hits mostly activators; 0.19% of 330,000 active; also: potency is read from the fitted curve at half-maximal effect; 0% is about no effect; nearly all actives have a fitted effect of over 55% in size
NS1 function inh: influenza NS1 inhibition; Potency, µM (series often up to 46.1 µM), for inactives: top-dose activity, positive = more growth; 0.4% of 270,000 active; AID 2326; also: potency is read from the fitted curve at half-maximal effect; actives are rising curves; nearly all actives have a fitted effect of over 50% in size
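Growth recovery, yeast-based: influenza A NS1 expressed in S. cerevisiae causes slow growth, and suppressors are detected by OD600. The parent strain without NS1 is used as positive control.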
Shiga toxin inh: Shiga toxin inhibition. 9.2% of 290,000 active. AID 2315. inhibition, % at 38.7 µM. Vero cells, Shiga toxin protein synthesis inhibition reporter; in the data active = inhibition mostly above about 28%, no sharp cut-off; inactive = mostly below about 43%; also: 0% is about no effect
Pf growth 48h: inhibits P. falciparum growth in the first generation, 48 h | P. falciparum luciferase growth in erythrocytes, 48 h | Potency, µM (series often up to 28.7 µM), without a hit: at the highest dose activity change, negative = inhibition, most hits filed as inhibitors | 5.9% of 310,000 active; active = well fitted inhibition curve with a large enough effect; inconclusive = small, poorly fitted or top-dose-only effect, or another doubt; inactive = no such curve, though single readings can be large or run the other way; also: potency is read from the fitted curve at half-maximal effect; % is scaled to controls: 0 for no effect and ±100 for the full control effect
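First compound was added to culture medium, then infected red cells at 0.1% parasitemia and 2% hematocrit (final). After incubation at 37 C under 5% CO2, luciferase detection reagent was dispensed and light output recorded.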
Cycloheximide cs: counter-screen hit for Shiga toxin inhibitors, cycloheximide | 12% of 300,000 active | max response, % | AID 2314 | cell reporter, cycloheximide protein synthesis inhibition counterscreen; in the data active = max response mostly above about 13%, no sharp cut-off; inactive = mostly below about 14%; also: read at 38.3 µM for the half of the compounds with a filed dose; 0% is about no effect
* = called active by the depositor; i = inactive; ? = inconclusive; · = no result shown; [ ] = remark or other dose. Unless noted, calls follow the shape of the full dose curve.

SMILES	Pf growth 96h	SARS PLP yeast	NS1 function inh	Shiga toxin inh	Pf growth 48h	Cycloheximide cs
COc1ccc(-c2ccc(-c3nnc(-c4ccncc4)o3)cc2)cc1	?	-0.7%	-59.9%	-4.7	·	-3.2
Cc1nn2c(NCc3cccnc3)c3c(nc2c1-c1ccccc1)CCC3	1.47µM*	-1.9%	-0.2%	5.6	?	0.5
Cc1cccc(N(C)C(=O)C2CCCN2S(=O)(=O)c2cccc3nsnc23)c1 (stereo unspecified)	?	1.7%	-2.2%	-5.5	-9.6%	-1.0
COc1ccccc1NC(=O)c1cc2ccccc2o1	5.22µM*	-17.8%	-12.9%	64.3*	122.2%	39.2*
CN(CC(=O)Nc1ccc(Cl)c(C(F)(F)F)c1)C(=O)c1cccc2cccnc12	?	-0.7%	·	·	?	·
CCC(=O)O[C@]1(C(=O)CCl)[C@@H](C)CC2C3C[C@H](F)C4=CC(=O)C=CC4(C)[C@@]3(F)C(O)CC21C (stereo partly specified)	-12.6%	·	·	·	1.9µM*	·
Cc1cc(Oc2ccccc2)nc(NCc2ccccc2)n1	-0.1%	3.8%	-16.3%	13.1	0.2%	0.8
CC(=O)NC1=NN(C(C)=O)C(c2ccc(C)cc2)S1 (stereo unspecified)	?	0.6%	8.5%	-3.4	10.6%	2.9
COc1ccc(CNc2nc3ccccc3n2CCN2CCCCC2)cc1	?	0.1%	5.9%	-0.6	-30.5%[5.75 µM]	-3.5
Cc1[nH]c2ccccc2c1C1=NNC(=Nc2ccc(F)cc2)SC1	8.28µM*	4.2%	?	-4.4	?	-4.3
CCC(C)NC(=O)Cc1ccc(-c2ccccc2)cc1 (stereo unspecified)	1.3%	-1.8%	7.7%	15.8	0.0%	23.1*
S=C(NCc1ccco1)Nc1cc(Cl)c(Cl)cc1Cl	-19.1%	16.9%	-19.6%	20.4	11.7%	8.9
CCC1=C(OC(=O)N(CC)CC)N2C(=O)OC(=NCc3ccccc3)[C@]2(C)[C@H]2C1=CC[C@H]1C(=O)N(c3ccccc3)C(=O)[C@H]12	8.28µM*	1.3%	6.0%	1.2	7.38µM*	-3.7
O=C(Nc1ccc(N2CCCC2)c(Cl)c1)c1ccccc1[N+](=O)[O-]	?	16.8%	5.4%	15.0	14.6%	26.8*
CCOC(=O)c1ccc(Nc2ncnc3nc[nH]c23)cc1	10.2%	2.4%	2.9%	43.9*	62.4%	22.4*
CCn1nnc(NC(=O)C(C)Oc2ccc(Cl)cc2Cl)n1 (stereo unspecified)	35.4%	-6.2%	-49.5%	-11.9	-7.3%	7.2
COc1cc(C(=O)OCC(=O)Nc2ccccc2C(=O)NC2CC2)c([N+](=O)[O-])cc1OC	?	0.6%	·	·	-32.8%	·
Nc1nc(NCc2ccccc2)nc(Nc2cccc(F)c2)c1[N+](=O)[O-]	-2.4%	1.3%	3.2%	-12.7	5.8%	0.1
CCCn1nc(C(=O)NNC(=O)c2cc(S(=O)(=O)NC)ccc2Br)c2ccccc2c1=O	-2.1%	4.7%	·	·	3.2%	·
CCCOc1ccc(C2=NNC(=O)CC2)cc1	66.1%	-0.5%	-0.8%	12.2	10.8%	14.6*
NC(=O)N/N=C/c1ccc(Oc2ccc(F)cc2)cc1	·	·	·	1.8	·	-2.8
CCC(Sc1nnc(-c2ccco2)n1C)C(=O)Nc1nnc(C)s1 (stereo unspecified)	4.1%	-3.4%	3.2%	-4.5	-34.0%	1.5
O=C(CSCc1ccccc1)Nc1nccs1	67.2%	-4.1%	-8.3%	21.2	24.5%	18.2*
CCC(C)NC(=O)/C=C1\Sc2ccccc2NC1=O (stereo unspecified)	?	19.0%	5.6%	40.2	26.6%	12.8*
C[C@@H]1CN(Cc2nc(-c3ccc(Cl)cc3)no2)C[C@H](C)O1	10.2%	1.0%	0.3%	32.1	-11.4%	12.8
SMILES	Pf growth 96h	SARS PLP yeast	NS1 function inh	Shiga toxin inh	Pf growth 48h	Cycloheximide cs
COc1ccc(CNC(=O)c2ccc(-c3ccccc3)cc2)cc1	51.8%	3.0%	-2.1%	79.3*	11.5%	45.1*
CCCC(C)C(=O)Nc1ncc(S(=O)(=O)c2ccc([N+](=O)[O-])cc2)s1 (stereo unspecified)	?	?	6.7%	-3.9	1.65µM*	-0.6
Cc1ccc2nc(N/N=C\c3cccc(C)n3)cc(C)c2c1	·	·	-10.4%	·	·	·
CCOC(=O)c1c(S(=O)(=O)N2CCCC2)c(C)n(C)c1C	11.7µM*	-1.9%	-4.1%	-2.6	13.0%	12.4
COc1ccc(NC(=O)CCS(=O)(=O)c2ccc3c(c2)oc(=O)n3C)cc1	-28.6%	-5.9%	6.6%	-8.7	7.4%	-11.2
COc1ccc(/C=C/C(=O)c2cc3c(cc2N)OCO3)cc1	?	-22.5%	·	80.2*	419.9%	33.0*
O=S(=O)(NCc1cn2ccccc2n1)c1cccs1	1.9%	-1.9%	1.8%	53.2*	35.0%	29.2*
O=C(COC(=O)c1ccccc1O)NCCc1c[nH]c2ccccc12	·	5.9%	·	·	·	·
COc1ccc(N2C(=O)/C(=C/c3ccc(C)o3)C(=O)NC2=S)c(OC)c1	-18.2%	3.8%	25.6%	·	-1.5%	-2.7
O=C(COc1ccc(Cl)cc1)Nc1ccc2oc(-c3ccncc3)nc2c1	·	-3.6%	-7.9%	-42.1	?	-3.0
COc1cc2c(cc1OC)CC(=O)NC=C2	87.0%	-3.8%	·	-8.2	53.7%	8.1
CCN(CC)c1cc(C)c2cc(NC(=O)c3ccc(Br)o3)ccc2n1	62.9%	12.9%	-18.1%	31.6	11.7µM*	26.4
COC(CNC(=O)CSCc1nc(-c2ccc(SC)cc2)oc1C)OC	7.0%	2.4%	·	25.5	21.0%	9.3
S=C(NCCC(c1ccccc1)c1ccccc1)Nc1ccccc1Cl	4.65µM*	17.9%	0.0%	-8.0	?	-2.2
COc1cc2oc(=O)cc(-c3ccc(-c4ccc(O)cc4)cc3)c2c(OC)c1OC	·	?	·	i	·	6.0
O=C(NCC1CC1)C1(C(F)(F)F)CC(CCCO)CCCO1 (stereo unspecified)	·	·	·	3.9	·	-8.1
O=C(CC(=O)N/N=C\c1c(Cl)cccc1Cl)NCc1ccccc1	1.04µM*	1.1%	9.4%	-17.6	5.8%	1.0
Cc1ccc(S(=O)(=O)N2CCOCC2)cc1NC(=O)COC(=O)Cc1ccccc1	·	4.0%	·	·	·	·
O=C(NC1CCCCC1)C(c1ccc(F)cc1)N(Cc1ccco1)C(=O)CN1C(=O)c2ccccc2S1(=O)=O (stereo unspecified)	-23.3%	-6.1%	11.2%	12.5	1.3%	1.1
Cc1ccc(CNC(=O)c2cc3c(=O)n(C)c4ccccc4c3n2C)o1	9.28µM*	-0.7%	-4.5%	-12.9	·	-7.0
CC1CN(Cc2ccc(Cl)cc2Cl)CC(C)O1 (stereo unspecified)	64.8%	-0.6%	2.4%	46.2*	·	23.4
O=C(/C=C/NNC(=O)c1ccc(Cl)cc1)c1ccccc1	-20.3%	1.1%	·	46.8*	-30.4%	31.1*
COCCNC(=S)N1CCN(c2nc(-c3ccc(F)cc3)cs2)CC1	?	-0.9%	19.7%	19.2	-17.2%	11.7*
